Screening data (PubChem)
Compounds with a hit are over-represented: about 13% of the library has one in this group of screens.
AID923 = qHTS Assay for Allosteric/Competitive Inhibitors of Caspase-1: Spectroscopic Profiling in AFC Spectral Region; actives 1.1% (n = 75,000); Potency, µM (titrated, usually from 57.5 µM), without a hit: top-dose fluorescence increase, usual class: activators; compound fluorescence, AFC spectral region (405/520 nm); AID 923, 2007; further: potency means the concentration at half of the fitted maximal effect; 0% is about no effect
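Baseline compound fluorescence (AFC region, 405 nm ex/520 nm em) taken from the intercept of kinetic reads with 50 nM caspase-1 and 5 uM Ac-WEHD-AFC; normalized to an on-plate AFC standard curve; compounds titrated up to 57 uM.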
HSD17B inhib = inhibitors of human HSD17B10 dehydrogenase. Q99714. recombinant HSD17B10, NADH fluorescence kinetic. Potency, µM (doses to about 57.1 µM), for the others: top-dose activity change, negative = inhibition, usual class: inhibitors. actives 7.6% (n = 75,000). AID 893;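 further: the protocol describes HADH2 (HSD17B10) and not the HSD17B4 of the title; potency means the concentration at half of the fitted maximal effect; on the % scale 0 is the no-effect control and ±100 the full control effect; nearly all actives have a fitted effect of over 70% in size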
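Enzyme plus compound, 15 min room temperature; substrate mix added (NAD+ 1 mM, beta-hydroxybutyryl-CoA 90 uM final); plates read kinetically for NADH fluorescence. HADH2 was His-tagged, E. coli-derived, 20 nM.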
A350 autofl = A350 region autofluorescence. max dye-equivalent concentration, M. Compound autofluorescence, 340/450 nm, Alexa 350 dye-equivalents; active compounds read high. actives 11% (n = 59,000); in the data active means max dye-equivalent concentration above about 10 nM; inconclusive means mostly about 1.1 nM to 9.6 nM
HADH2 inh = blocks human hydroxyacyl-CoA dehydrogenase type II; Q99714; recombinant HADH2, NADH fluorescence, beta-hydroxybutyryl-CoA; actives 3.4% (n = 73,000); Potency, µM (series often up to 57.1 µM), for inactives: top-dose activity change, negative = inhibition, actives largely listed as inhibitors; further: potency means the concentration at half of the fitted maximal effect; on the % scale 0 is the no-effect control and ±100 the full control effect; nearly all actives have a fitted effect of over 60% in size
Target sequence (Q99714 whole entry, looked up, one chain of several): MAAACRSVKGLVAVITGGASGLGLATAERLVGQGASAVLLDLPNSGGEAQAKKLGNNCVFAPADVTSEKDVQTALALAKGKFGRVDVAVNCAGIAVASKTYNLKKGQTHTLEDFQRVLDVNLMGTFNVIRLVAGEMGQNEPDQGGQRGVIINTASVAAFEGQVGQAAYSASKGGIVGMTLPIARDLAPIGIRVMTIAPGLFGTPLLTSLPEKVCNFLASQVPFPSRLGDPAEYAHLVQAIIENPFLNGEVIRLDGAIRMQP
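Activity measured as NADH fluorescence gain (360/450 nm), taken as the change between first and last reads of a 4-min kinetic run. Conditions: pH 9.0 Tris buffer, 20 nM E. coli-expressed His-tagged enzyme, 1 mM NAD+, 90 uM beta-hydroxybutyryl-CoA; 15-min compound preincubation.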
4MU fluor = compounds fluorescent in 4-MU spectral region; compound autofluorescence, 340/450 nm, 4-MU equivalents; active compounds read high; actives 11% (n = 59,000); max dye-equivalent concentration, M; in the data active means max dye-equivalent concentration above about 10 nM; inconclusive means mostly about 1.1 nM to 9.6 nM
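Intrinsic fluorescence at 340/450 nm (ex/em) was read after 15 min at room temperature in pH 8.0, 100 mM Tris. Each compound concentration expressed as 4-MU-equivalent concentration from a six-point 4-MU standard series on each plate.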
GBA activity = human lysosomal glucosylceramidase modulation. actives 1.1% (n = 48,000). Potency, µM. P04062. purified enzyme, resorufin glucoside fluorescence (screen aimed at inhibitors), 20 min; in the data active means potency below about 15 µM; inconclusive means mostly about 16 µM to 33 µM;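 further: potency means the concentration at half of the fitted maximal effect; the screen sought inhibitors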
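Wild-type enzyme at 0.2 nM final in 50mM citric acid/KH2PO4, 10mM sodium taurocholate, 0.01% tween-20, pH 5.9, with resorufin beta-D-glucopyranoside at 30 uM final. Compounds titrated, 20 min at RT, red fluorescence read; AC50 from titration.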
* = called active by the depositor; [ ] = dose if it differs, or a comment. Unless noted, the call rests on the fitted dose curve; in most records, active means well fitted curve in the direction sought with a large enough effect; inconclusive means small, poorly fitted or top-dose-only effect, or another doubt; inactive means no such curve, though single readings can be large; an effect the other way counts as inactive or inconclusive.

What do the screens show for `O=C(Nc1cccc(F)c1)N1CCC2(CC1)CCN(C(=O)c1cc(C(F)(F)F)cc(C(F)(F)F)c1)CC2`?
AID923: -1%; HSD17B inhib: -3%; A350 autofl: inactive; HADH2 inh: 13%; 4MU fluor: inactive

Results for CCOc1nc(-c2ccccc2)ccc1-c1noc(-c2cccnc2)n1 ?
AID923: 2%; HSD17B inhib: 32µM*; A350 autofl: inconclusive; HADH2 inh: -23%; 4MU fluor: inconclusive; GBA activity: >77

What do the screens show for `C#CCCCO/N=C1/C[C@@H](O)[C@@H](O)[C@@H]2[C@H]3C(=O)N(c4ccc(F)cc4F)C(=O)[C@@H]3CC[C@H]12`?
AID923: 2%[11.5 µM]; HSD17B inhib: 0%[11.4 µM]; HADH2 inh: 7%[11.4 µM]

Results for O=C(CSC1=NS(=O)(=O)c2ccccc21)Nc1ccccc1 ?
AID923: 0%; HSD17B inhib: -8%; HADH2 inh: inconclusive

What do the screens show for `CC1(C)CC(=O)N(CC(=O)O)c2ccccc2S1`?
AID923: -1%; HSD17B inhib: 3%; A350 autofl: 4.3e-08M*; HADH2 inh: 5%; 4MU fluor: 3.3e-08M*; GBA activity: >77

How did Clc1ccc(C2=Nn3c(nnc3-c3n[nH]c4c3CCC4)SC2)cc1 do in these assays?
AID923: 0%; HSD17B inhib: -12%; A350 autofl: 3e-08M*; HADH2 inh: 13%; 4MU fluor: 2.7e-08M*; GBA activity: inconclusive

Results for O=C(Nc1ccc(F)cc1)N(CCCN1CCOCC1)Cc1cc2cc3c(cc2[nH]c1=O)OCCO3 ?
AID923: 2%; HSD17B inhib: 32µM*; A350 autofl: 1.3e-07M*; HADH2 inh: inconclusive; 4MU fluor: 1.4e-07M*; GBA activity: >77

What do the screens show for `C[C@@]12C=CC(=O)C=C1CC[C@H]1[C@H]3CC[C@](O)(C(=O)CO)[C@]3(C)CC(=O)[C@@H]12`?
AID923: -2%[25.7 µM]; HSD17B inhib: 10µM*; A350 autofl: inactive; HADH2 inh: 0%[25.6 µM]; 4MU fluor: inactive

Results for C=CC[C@@H]1C=C[C@H](ON=C(C)C)[C@H](CO)O1 ?
AID923: -4%[11.5 µM]; HSD17B inhib: 3%[11.4 µM]; HADH2 inh: 10%[11.4 µM]

Results for NC(=O)CCc1c[nH]c2ccccc12 ?
AID923: -2%; HSD17B inhib: -3%; HADH2 inh: 8%

Results for CC1Cc2c(-c3ccccc3)nc3c(c2CO1)CN(CCOc1ccccc1)CC3 (stereo not drawn) ?
AID923: 4%[11.5 µM]; HSD17B inhib: 2%[11.4 µM]; HADH2 inh: 11%[11.4 µM]

How did COC(=O)C/C=C\[C@@H](C)[C@@H](/C=N\O[C@@H](C)CN1CCCc2nc(C)c(C)cc21)NS(=O)(=O)c1ccc(C)cc1 do in these assays?
AID923: 10%[11.5 µM]; HSD17B inhib: inconclusive; HADH2 inh: 7%[11.4 µM]

Results for COc1cc(CCC(=O)N2CCN(c3ccc(N4CCOCC4)nn3)CC2)cc(OC)c1OC ?
AID923: 20%; HSD17B inhib: 25µM*; HADH2 inh: inconclusive

How did COC(=O)CN1C(=O)CC(C)(C)Sc2ccccc21 do in these assays?
AID923: -2%; HSD17B inhib: -1%; HADH2 inh: -4%

Results for OCc1cn(-c2ccccc2)nc1-c1ccc2c(c1)OCCO2 ?
AID923: -3%; HSD17B inhib: 25µM*; A350 autofl: inactive; HADH2 inh: -21%; 4MU fluor: inactive; GBA activity: >77

What do the screens show for `COc1ccc(NC(=O)N2CC3(CCN(S(=O)(=O)c4ccccc4)CC3)C2)cc1`?
AID923: -1%; HSD17B inhib: 9%; A350 autofl: inactive; HADH2 inh: 8%; 4MU fluor: inactive

How did c1ccc(-c2ccc(-c3ccc(C4=NCCN4)cc3)o2)cc1 do in these assays?
AID923: inconclusive; HSD17B inhib: 3.2µM*; A350 autofl: 5.2e-07M*; HADH2 inh: -23%[11.4 µM]; 4MU fluor: 4.8e-07M*

How did O=c1c2c3nc4ccccc4nc3n(-c3cccc(F)c3)c2ncn1Cc1ccc2c(c1)OCO2 do in these assays?
AID923: 2%; HSD17B inhib: 0%; A350 autofl: inconclusive; HADH2 inh: 6%; 4MU fluor: inconclusive; GBA activity: >77
